Experimental data: PubChem BioAssay (NCI)
About 83,000 compounds went through this panel and 20% of them were active in at least one assay; those are over-represented in the sample as a whole.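 Interpretation: 100, growth as untreated; towards 0, rising growth inhibition; 0, no net growth; 0 to -100, cell death. Compounds scoring below 10 were considered active.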 Active and inactive are the calls of the source.

Key:
Experiment in all cases: NCI-60 one-dose screen, 48 h (100 = growth as untreated, 0 = no growth, -100 = all killed)
Conditions in all cases: 10 µM unless noted
NCI-H226 lung = tested on: NCI-H226 lung
NCI-H322M lung = tested on: NCI-H322M lung
HOP-62 NSCLC = tested on: HOP-62 NSCLC
NCI-H460 lung = tested on: NCI-H460 lung
HOP-92 NSCLC = tested on: HOP-92 NSCLC
NCI-H522 lung = tested on: NCI-H522 lung
A549/ATCC NSCLC = tested on: A549/ATCC NSCLC
786-0 renal = tested on: 786-0 renal
COLO 205 colon = tested on: COLO 205 colon
DU-145 prostate = tested on: DU-145 prostate
K-562 leukemia = tested on: K-562 leukemia
MALME-3M melanoma = tested on: MALME-3M melanoma
MDA-MB-231 breast = tested on: MDA-MB-231 breast
RXF 393 renal = tested on: RXF 393 renal
SF-268 CNS = tested on: SF-268 CNS
SF-295 CNS = tested on: SF-295 CNS
SF-539 CNS = tested on: SF-539 CNS
UACC-257 melanoma = tested on: UACC-257 melanoma
M14 melanoma = tested on: M14 melanoma

Measured: growth

Cc1nc2sccn2c1-c1nnc(SCc2ccccc2)o1
inactive: NCI-H226 lung 75.5% | NCI-H322M lung 90.4% | HOP-62 NSCLC 99.9% | NCI-H460 lung 99.6% | HOP-92 NSCLC 71.9% | NCI-H522 lung 78.2% | A549/ATCC NSCLC 91.2% | 786-0 renal 76.1% | COLO 205 colon 112% | DU-145 prostate 96.6% | K-562 leukemia 75.8% | MALME-3M melanoma 106% | MDA-MB-231 breast 98.6% | RXF 393 renal 78.9% | SF-268 CNS 105% | SF-295 CNS 82.5% | SF-539 CNS 93.4% | UACC-257 melanoma 94% | M14 melanoma 96.7%

O=C(N/N=C/c1ccsc1)c1[nH]c2ccc(Br)cc2c1-c1ccccc1
active: NCI-H226 lung -49.5% | NCI-H322M lung -7.27% | HOP-62 NSCLC -64.7% | NCI-H460 lung -72.5% | HOP-92 NSCLC -50.5% | NCI-H522 lung -70.9% | A549/ATCC NSCLC 3.43% | 786-0 renal -60.8% | COLO 205 colon -63.1% | DU-145 prostate -26.4% | K-562 leukemia 4.77% | MALME-3M melanoma -72.5% | MDA-MB-231 breast -69.9% | RXF 393 renal -47.5% | SF-268 CNS -56.1% | SF-295 CNS -87.5% | SF-539 CNS -95.5% | UACC-257 melanoma -51.9% | M14 melanoma -73.8%

CCCCCCCCCc1ccc(C(=O)Nc2cc(C)ccc2C(=O)OC)cc1
inactive: NCI-H226 lung 98.9% | NCI-H322M lung 112% | HOP-62 NSCLC 107% | NCI-H460 lung 115% | HOP-92 NSCLC 61.6% | NCI-H522 lung 101% | A549/ATCC NSCLC 114% | 786-0 renal 101% | COLO 205 colon 131% | DU-145 prostate 119% | K-562 leukemia 98.8% | MALME-3M melanoma 99.8% | MDA-MB-231 breast 103% | RXF 393 renal 117% | SF-268 CNS 116% | SF-295 CNS 103% | SF-539 CNS 112% | UACC-257 melanoma 106% | M14 melanoma 105%

C/C(=N\Nc1ccc(C(=O)O)cc1)c1cnn(-c2cc(=O)[nH]c3ccc(C)cc23)c1C
inactive: NCI-H226 lung 90.1% | NCI-H322M lung 98.2% | HOP-62 NSCLC 93.1% | NCI-H460 lung 109% | NCI-H522 lung 89.4% | A549/ATCC NSCLC 104% | 786-0 renal 93.2% | COLO 205 colon 118% | DU-145 prostate 107% | K-562 leukemia 101% | MALME-3M melanoma 83.3% | MDA-MB-231 breast 91.1% | RXF 393 renal 93.7% | SF-268 CNS 97.2% | SF-295 CNS 95.5% | SF-539 CNS 101% | UACC-257 melanoma 106% | M14 melanoma 96.3%
active: HOP-92 NSCLC 6.13%

N#CCc1nnc(NC(=O)c2ccc(-n3c(=O)[nH]c4ccccc4c3=O)cc2)s1
inactive: NCI-H226 lung 106% | NCI-H322M lung 101% | HOP-62 NSCLC 101% | NCI-H460 lung 100% | HOP-92 NSCLC 98.1% | NCI-H522 lung 89.3% | A549/ATCC NSCLC 105% | 786-0 renal 106% | COLO 205 colon 105% | DU-145 prostate 128% | K-562 leukemia 101% | MALME-3M melanoma 95.3% | MDA-MB-231 breast 95.5% | RXF 393 renal 112% | SF-268 CNS 115% | SF-295 CNS 93.6% | SF-539 CNS 97.9% | UACC-257 melanoma 104% | M14 melanoma 108%

O=C(c1ccc(O)cc1)C1[C@H](c2ccc(Cl)cc2)[C@@H](c2ccccc2)NC12C(=O)Nc1ccccc12 (stereo partly drawn)
active: NCI-H226 lung -13.8% | NCI-H322M lung 9.03% | HOP-62 NSCLC -20.1% | NCI-H460 lung -20.5% | HOP-92 NSCLC -27.8% | NCI-H522 lung -8.98% | 786-0 renal -43.2% | COLO 205 colon -82.9% | K-562 leukemia -8.58% | MALME-3M melanoma -40.2% | MDA-MB-231 breast -80.2% | RXF 393 renal -74% | SF-295 CNS -48.6% | SF-539 CNS -50.6% | M14 melanoma -27%
inactive: A549/ATCC NSCLC 14.4% | DU-145 prostate 20.5% | SF-268 CNS 22.4% | UACC-257 melanoma 77.7%

O=C(N/N=C/c1ccc(Br)o1)c1[nH]c2ccc(Br)cc2c1-c1ccccc1
active: NCI-H226 lung -42.6% | HOP-62 NSCLC -28.6% | NCI-H460 lung -63% | HOP-92 NSCLC -4.09% | NCI-H522 lung -61.5% | A549/ATCC NSCLC -4.05% | 786-0 renal -52.7% | COLO 205 colon -13.5% | DU-145 prostate -44.6% | K-562 leukemia 7.92% | MALME-3M melanoma 0.448% | MDA-MB-231 breast -73.4% | RXF 393 renal -43.2% | SF-268 CNS -12.2% | SF-295 CNS -25.8% | SF-539 CNS -99.5% | M14 melanoma 6.88%
inactive: NCI-H322M lung 15% | UACC-257 melanoma 26.2%

COc1ccc2[nH]c(O)c(N=Nc3nc(-c4ccc(C#N)cc4)cs3)c2c1
active: 786-0 renal -73.4%
inactive: NCI-H226 lung 98.4% | NCI-H322M lung 83.9% | HOP-62 NSCLC 77.5% | NCI-H460 lung 29.2% | HOP-92 NSCLC 25.1% | NCI-H522 lung 65.4% | A549/ATCC NSCLC 51.8% | COLO 205 colon 86% | DU-145 prostate 52.9% | K-562 leukemia 67.7% | MALME-3M melanoma 15.1% | MDA-MB-231 breast 59.7% | RXF 393 renal 38% | SF-268 CNS 82.6% | SF-295 CNS 68.8% | SF-539 CNS 48.9% | UACC-257 melanoma 70.6% | M14 melanoma 82.3%

Clc1ccc(Nc2nnc(-c3c[nH]c4ccccc34)o2)cc1
inactive: NCI-H226 lung 66.7% | NCI-H322M lung 91.3% | HOP-62 NSCLC 67.8% | NCI-H460 lung 83% | HOP-92 NSCLC 70.9% | NCI-H522 lung 24.2% | 786-0 renal 90.1% | COLO 205 colon 116% | DU-145 prostate 91% | K-562 leukemia 32% | MALME-3M melanoma 78.8% | MDA-MB-231 breast 65.1% | RXF 393 renal 90.2% | SF-268 CNS 68.6% | SF-295 CNS 68.6% | SF-539 CNS 66.5% | UACC-257 melanoma 84.4%

Cc1nn(-c2ccccc2)c2nc(C)n(CC(=O)N/N=C/c3cccc([N+](=O)[O-])c3)c(=O)c12
inactive: NCI-H322M lung 98.1% | HOP-62 NSCLC 96.1% | NCI-H460 lung 106% | HOP-92 NSCLC 91.9% | NCI-H522 lung 92.7% | A549/ATCC NSCLC 91.9% | 786-0 renal 84% | COLO 205 colon 120% | DU-145 prostate 105% | K-562 leukemia 91% | MALME-3M melanoma 99% | MDA-MB-231 breast 78.5% | RXF 393 renal 84.2% | SF-268 CNS 96.5% | SF-295 CNS 101% | SF-539 CNS 95.3% | UACC-257 melanoma 101% | M14 melanoma 107%

Cc1nn(-c2ccccc2)c2nc(C)n(C(=O)N/N=C/c3ccccc3)c(=O)c12
inactive: NCI-H226 lung 87.5% | NCI-H322M lung 103% | HOP-62 NSCLC 102% | NCI-H460 lung 106% | HOP-92 NSCLC 99.4% | NCI-H522 lung 97.9% | A549/ATCC NSCLC 101% | 786-0 renal 97.1% | COLO 205 colon 118% | DU-145 prostate 114% | K-562 leukemia 95.6% | MALME-3M melanoma 91.5% | MDA-MB-231 breast 91.8% | RXF 393 renal 111% | SF-268 CNS 104% | SF-295 CNS 94.9% | SF-539 CNS 93.8% | UACC-257 melanoma 106% | M14 melanoma 98.5%

COc1cncc(-c2ccc3ncnc(N4CCc5ccc(Cl)cc54)c3c2)c1
active: NCI-H322M lung -2.19% | HOP-92 NSCLC -56.9% | 786-0 renal -74.2% | RXF 393 renal -18.1% | M14 melanoma -52.4%
inactive: NCI-H226 lung 31.8% | HOP-62 NSCLC 51.3% | NCI-H460 lung 51.8% | NCI-H522 lung 36.6% | A549/ATCC NSCLC 29.9% | COLO 205 colon 38.4% | DU-145 prostate 24.6% | K-562 leukemia 12.6% | MALME-3M melanoma 44.2% | MDA-MB-231 breast 29.4% | SF-268 CNS 46.7% | SF-295 CNS 20.3% | SF-539 CNS 33.2% | UACC-257 melanoma 63.5%

FC(F)(F)CN1CCN(CCn2c(C(F)(F)F)cc3c(Cl)ncnc32)CC1
active: NCI-H322M lung -22.9% | NCI-H460 lung -41.2% | NCI-H522 lung -79.3% | K-562 leukemia -20.3% | MDA-MB-231 breast -35.6% | SF-268 CNS -18.5%
inactive: NCI-H226 lung 86.7% | HOP-62 NSCLC 40.2% | HOP-92 NSCLC 72.2% | A549/ATCC NSCLC 98.8% | 786-0 renal 84.6% | COLO 205 colon 70.5% | DU-145 prostate 30.9% | MALME-3M melanoma 77.3% | RXF 393 renal 59.7% | SF-295 CNS 67.1% | SF-539 CNS 66.6% | UACC-257 melanoma 45.7%
